Rows were chosen to be rich in hits. Some 19% of all compounds tested hit in one or more screens of this group.
IL-1B inflam inh: qHTS for Inhibitors of Inflammasome Signaling: IL-1-beta AlphaLISA Primary Screen; AID 743279, 2014; activity change, % at 57.5 µM; THP-1 LPS/ATP IL-1B secretion, AlphaLISA, 16 h; active compounds read low; 4.7% of 360,000 active; in the data active = activity change below about -50%; inconclusive = mostly about -30% to -49%; note: % is set by controls: 0 for no effect and ±100 for the full control effect
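THP-1 cells pretreated 1 hr with compounds (up to 57.5 uM final), then stimulated with LPS (250 ng/mL final) plus ATP (1.25 mM final); secreted IL-1B measured by AlphaLISA after 16 hr, decreased signal indicating inhibition.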
DT40 TDP1 no CPT: qHTS for Inhibitors of human tyrosyl-DNA phosphodiesterase 1 (TDP1): qHTS in cells in absence of CPT; Potency, µM (series often up to 46.2 µM), inactives show at the highest dose activity change, negative = growth inhibition, most hits filed as inhibitors; 15% of 420,000 active; DT40 Tdp1-/- hTDP1 cells, no CPT, ATP luminescence, 48 h; note: potency is the fitted concentration of half-maximal effect; % is set by controls: 0 for no effect and ±100 for the full control effect; nearly all actives have a fitted effect of over 55% in size
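Growth of hTDP1-complemented DT40 Tdp1-knockout cells is measured by ATP luminescence after at least 48 hr compound exposure at 37 °C, with DMSO substituting for the 20 nM CPT used in the parallel screen.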
DT40 TDP1 CPT: qHTS for Inhibitors of human tyrosyl-DNA phosphodiesterase 1 (TDP1): qHTS in cells in presence of CPT; chicken DT40 Tdp1-/-;hTDP1 cells + 20 nM CPT, ATP luminescence, 48 h; Potency, µM (top dose mostly 46.2 µM), without a hit: at the highest dose activity change, negative = growth inhibition, usual class: inhibitors; 12% of 420,000 active; note: potency is the fitted concentration of half-maximal effect; % is set by controls: 0 for no effect and ±100 for the full control effect; nearly all actives have a fitted effect of over 55% in size
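Chicken DT40 Tdp1-/- cells stably complemented with human TDP1 were seeded at 400 cells/well in medium containing 20 nM camptothecin, exposed to pin-transferred compounds, and grown at 37 °C for at least 48 hr. Viability was read as ATP luminescence.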
ASM inhibitor: Inhibitors of Secretory Acid Sphingomyelinase (S-ASM): qHTS; placental ASM, HMU-PC fluorogenic substrate, 60 min; Potency, µM (highest dose often 57.5 µM), for the others: top-dose activity change, negative = inhibition, actives largely listed as inhibitors; 0.006% of 340,000 active; AID 504937, 2011; note: potency is the fitted concentration of half-maximal effect
Target sequence (P17405 47-631 limits assumed): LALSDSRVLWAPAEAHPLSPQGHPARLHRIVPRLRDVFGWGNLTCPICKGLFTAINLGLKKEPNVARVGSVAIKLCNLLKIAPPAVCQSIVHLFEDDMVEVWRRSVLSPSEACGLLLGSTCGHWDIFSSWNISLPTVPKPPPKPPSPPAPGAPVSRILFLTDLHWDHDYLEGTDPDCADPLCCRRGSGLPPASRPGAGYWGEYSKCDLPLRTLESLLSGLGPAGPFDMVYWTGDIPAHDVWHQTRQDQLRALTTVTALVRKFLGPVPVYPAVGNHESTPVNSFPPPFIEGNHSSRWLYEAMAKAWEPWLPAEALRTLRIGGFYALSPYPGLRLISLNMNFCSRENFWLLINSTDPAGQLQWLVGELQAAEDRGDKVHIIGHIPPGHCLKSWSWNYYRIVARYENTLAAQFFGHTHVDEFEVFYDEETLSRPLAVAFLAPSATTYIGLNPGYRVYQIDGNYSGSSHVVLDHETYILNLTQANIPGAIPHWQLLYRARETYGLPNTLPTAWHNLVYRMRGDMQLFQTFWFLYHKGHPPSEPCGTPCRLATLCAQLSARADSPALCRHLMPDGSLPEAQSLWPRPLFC
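Steps: dispense placental human ASM, pin compound, wait 10 min at room temperature, add HMU-PC0 substrate at 9 uM final, incubate 60 min at 37 °C, add stop solution raising pH to 10, read fluorescence.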
TGFb inhibitor: qHTS for Inhibitors of TGF-b; HepG2 CAGA-GFP TGF-b/SMAD3 reporter, GFP fluorescence, 18 h; TGF-beta stimulated, 500 pg/mL final; Potency, µM (top dose mostly 46.1 µM), without a hit: top-dose activity, negative = inhibition, usual class: inhibitors; 1.2% of 410,000 active; AID 588855, 2011; note: potency is the fitted concentration of half-maximal effect; % is set by controls: 0 for no effect and ±100 for the full control effect; nearly all actives have a fitted effect of over 65% in size
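HEPG2 CAGA-GFP reporter cells (1000/well, DMEM with 1% FBS) received compounds, then recombinant TGF-beta at 500 pg/mL final for 18 hours at 37 degrees C. Per-cell GFP summed per well was normalised to unstimulated and stimulated DMSO controls before curve fitting.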
HepG2 tox: qHTS for Inhibitors of TGF-b: Cytotox Counterscreen; HepG2 CAGA-GFP viability, ATP luminescence, 18 h; Potency, µM (top dose mostly 46.1 µM), for the others: top-dose activity change, negative = cytotoxicity, most hits filed as cytotoxic; 0.76% of 410,000 active; note: potency is the fitted concentration of half-maximal effect
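HepG2 CAGA-GFP cells (1000/well, DMEM with 1% FBS) received compound, then TGF-beta at 500 pg/mL final, and were incubated 18 hours at 37 degrees C. Viability was read by CellTiter-Glo luminescence. Media-only wells were set as complete cell-killing and DMSO as no toxicity.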
An asterisk follows results filed as active; ? = inconclusive; nt = not tested or not shown; [ ] = remark or other dose. Unless noted, calls come from the whole dose curve; as a rule, active = well fitted curve in the direction sought with a large enough effect; inconclusive = small, poorly fitted or top-dose-only effect, or another doubt; inactive = no such curve, though single readings can be large; an effect the other way counts as inactive or inconclusive.

SMILES | IL-1B inflam inh | DT40 TDP1 no CPT | DT40 TDP1 CPT | ASM inhibitor | TGFb inhibitor | HepG2 tox
CCC(C)c1ccc(C(CC)NC(=O)C2CCCO2)cc1 (stereo not given) | 37 | ? | 23µM* | -3% | -20% | -13%
CC(C)(Oc1ccc(Cl)cc1)C(=O)Nc1ccc(-c2nc3ncccc3o2)cc1 | nt | 18µM* | 16µM* | nt | 36% | 1%
Cc1ccc(NC(=O)N2CCN3CCCCC3C2)cc1F (stereo not given) | nt | 1% | 1% | nt | 8% | 1%
COc1ccc(C2(CNC(=O)C(=O)Nc3ccc(F)cc3)CCCC2)cc1OC | nt | 18µM* | 18µM* | nt | 0% | -35%
Cc1ccc(C)c(NC(=O)COC(=O)CCNC(=O)c2ccco2)c1 | -18 | 7% | -4% | 1% | 8% | 2%
COc1cc2c(cc1OC)CN(CC(=O)Nc1ccccc1SC)CC2 | -29 | 23µM* | ? | 6% | -1% | -19%
Cc1ccc(S(=O)(=O)c2nc(S(C)(=O)=O)sc2N(C)Cc2ccccc2)cc1 | nt | 21µM* | ? | nt | ? | -3%
O=C(O)c1ccc(N=C2c3ccccc3-c3ccccc32)cc1 | -4 | 19% | 9% | 10% | 8% | 6%
COc1ccccc1CNC(=O)c1ccc2[nH]c(C)c(C)c2c1 | nt | -12% | 9% | nt | nt | -16%
C/C(=N\NC(=O)c1cc(Cl)ccc1O)c1ccc(Br)s1 | 18 | ? | ? | -2% | -5% | -6%
Cc1cc(N2CCOCC2)n2ncc(-c3ccccc3Cl)c2n1 | -7 | 1% | 0% | 21% | 10% | 7%
Cc1cccc(C)c1NC(=O)COC(=O)c1cccc2c1C(=O)c1ccccc1C2=O | -6 | 8.2µM* | 12µM* | ? | -15% | -13%
CCN(CC)S(=O)(=O)c1ccc2nc(NC(=O)c3ccc(Br)o3)sc2c1 | nt | -19% | -17% | nt | -8% | -26%
N#CC1=C2SCC(O)(c3ccccc3)N2C(=O)CC1c1ccccc1F (stereo not given) | ? | 8.2µM* | 13µM* | -3% | 4% | -34%
CCc1ccc(Nc2cc(C)nc3ncnn23)cc1 | -7 | 0% | 6% | -1% | 12% | -64%
S=C(NCc1ccco1)N1CCN(Cc2ccc(Cl)cc2Cl)CC1 | ? | 23µM* | ? | 1% | ? | 2%
COc1cccc(NC(=O)CSc2nc3ccccc3c3nc4ccccc4n23)c1 | -1 | 16µM* | 12µM* | 0% | 16% | -19%
CC(C)n1ncc2c(C(=O)NCCc3ccc(F)cc3)cc(C3CC3)nc21 | ? | 23µM* | ? | -11% | 2% | 0%
CSCCC1NC(=O)N(CC(=O)Nc2ccc(Br)cc2Br)C1=O (stereo not given) | ? | -8% | -21% | -1% | -14% | -24%
CC(C)CC1NC(=O)N(CC(=O)Nc2cccc(Br)c2)C1=O (stereo not given) | 0 | 10% | -6% | 3% | 0% | -14%
Fc1ccc(N/N=C/c2ccc(N3CCOCC3)cc2)c(F)c1 | 13 | ? | 12% | 7% | 0% | -4%
Cc1ccc(-n2nnnc2SCC(=O)c2c(N)n(C3CC3)c(=O)[nH]c2=O)c(C)c1 | 44 | ? | ? | -4% | -11% | -30%
Cc1cc(C)c(NC(=O)C(C)n2c(=O)cc(C)c3c(C)nn(-c4ccccc4)c32)c(C)c1 (stereo not given) | nt | ? | ? | nt | 1% | 1%
Cc1ccc(S(=O)(=O)N2CCC(C(=O)Nc3ccncc3)CC2)cc1 | 14 | ? | ? | -1% | 0% | -10%
CCOC(=O)Cn1c(CN(C)Cc2ccccc2)nc2c1c(=O)n(C)c(=O)n2C | -11 | 12µM* | 9.2µM* | -1% | 1% | -15%
SMILES | IL-1B inflam inh | DT40 TDP1 no CPT | DT40 TDP1 CPT | ASM inhibitor | TGFb inhibitor | HepG2 tox
O=C(N[C@H]1CCC(=O)N([C@H](CSc2ccccc2)Cc2ccccc2)CC1)OCc1ccccc1 | -22 | 20µM* | ? | -1% | ? | -11%
CCOc1ccccc1N1CCN(C(=O)c2ccc(S(=O)(=O)Nc3ccccc3)cc2)CC1 | -8 | ? | 18µM* | 0% | ? | -28%
COc1ccc(/C=N/NC(=O)c2cccc([N+](=O)[O-])c2)cc1OC(=O)c1ccccc1 | 55 | 15µM* | 16µM* | -14% | -2% | -13%
CCOC(=O)N1CCN(Cc2nnc(-c3ccccc3C)o2)CC1 | 6 | -13% | 4% | -3% | -15% | -25%
CCC(C)c1ccc(OCc2ccc(C(=O)O)o2)cc1 (stereo not given) | 17 | 8% | 1% | 1% | 5% | 0%
COCC1CCCN(Cc2nc(C(c3ccccc3)c3ccccc3)no2)C1 (stereo not given) | -4 | 18µM* | ? | 5% | -9% | -8%
CC1CCc2nc(NC(=O)Cc3ccc(Cl)cc3)sc2C1 (stereo not given) | nt | 18µM* | ? | nt | 16µM* | -47%
CCOc1ccc(OCC)c(NC(=O)c2cnn(-c3ccc(F)cc3)c2-n2cccc2)c1 | nt | nt | nt | nt | -5% | -15%
Cc1cc(C(=O)CSc2n[nH]c(N)n2)c(C)n1-c1cccc(F)c1 | -15 | ? | ? | 0% | -21% | -40%
CC(C)CN(C(=O)CN1C(=O)NC2(CCc3ccccc32)C1=O)C1CCS(=O)(=O)C1 (stereo not given) | 25 | 15% | -3% | 11% | 0% | 0%
COc1ccc(S(=O)(=O)N2CCOC2CNC(=O)C(=O)NCCc2ccc(OC)c(OC)c2)cc1C (stereo not given) | 0 | 16µM* | ? | -1% | 8% | 15%

Assay outcomes deposited in PubChem BioAssay by National Center for Advancing Translational Sciences (NCATS).
